Where “and” joins values, the source holds several entries; their conditions need not be identical. Equal entries are not always repeated. Inconclusive results are not listed. Entries that show only a call come without a potency. Calls of active or inactive are those of the source. The call rests on the fitted dose curve; in most records, active means well fitted cell-killing curve with a large enough effect in the repeat runs; inconclusive means weak or mixed curves, or effect the other way; inactive means flat fitted curve, though single readings scatter.
Tests used:
[1] = cAMP Responsive Elements (CRE) small molecule antagonists, cell-based qHTS assay: qHTS cell viability counter screen (AID 2060913); further: nearly all actives have a fitted effect of over 40% in size
Summary of the method: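 CRE-bla HEK293T cells (2,000/well, 18 h) given compound plus NKH477 0.25 uM final for 3 h at 37C; viability counter-screen by CellTiter-Glo luminescence in same wells after 30 min.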

[2] = cAMP Responsive Elements (CRE) small molecule agonists, cell-based qHTS assay: qHTS cell viability counter screen (AID 2060914);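 further: viability read after 3 h of compound exposure; nearly all actives have a fitted effect of over 50% in size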
Summary of the method: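 Cytotoxicity counter screen multiplexed with the CRE-bla reporter assay in HEK 293T cells: 3 h compound exposure at 37 °C, followed by CellTiter-Glo luminescence measured in the same wells.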
Potency means the concentration at half of the fitted maximal effect.

| SMILES | Potency [1] | Potency [2] |
| --- | --- | --- |
| CN(C)P(=O)(N(C)C)N(C)C | inactive | inactive |
| COCC(=O)N(c1c(C)cccc1C)C(C)C(=O)OC (stereo not given) | inactive | inactive |
| CC(=O)[O-].CC(=O)[O-].CC(=O)[O-].[Cr+3] | inactive | inactive |
| O=P(O)(O)CN(CP(=O)(O)O)CP(=O)(O)O | inactive | inactive |
| N#Cc1cccc(C#N)c1 | inactive | inactive |
| CN(CCCC(O)c1cccnc1)N=O (stereo not given) | inactive | inactive |
| Nc1ccc([N+](=O)[O-])cc1Cl | inactive | inactive |
| C=CC(=O)OC | inactive | inactive |
| Cc1[nH]c(=O)n(C(C)(C)C)c(=O)c1Cl | inactive | inactive |
| Cc1nnc2n1-c1sc(CCC(=O)N3CCOCC3)cc1C(c1ccccc1Cl)=NC2 | inactive | inactive |
| CC(C)CBr | inactive | inactive |
| OCCCl | inactive | inactive |
| CC1(C)CN=C(NN=C(/C=C/c2ccc(C(F)(F)F)cc2)/C=C/c2ccc(C(F)(F)F)cc2)NC1 | inactive | inactive |
| O=[N+]([O-])c1cc(Cl)c(Cl)c(Cl)c1 | inactive | inactive |
| Clc1ccc(-c2ccc(Cl)c(Cl)c2Cl)c(Cl)c1Cl | inactive | inactive |
| O=Cc1cccc(Oc2ccccc2)c1 | inactive | inactive |
| c1ccoc1 | inactive | inactive |
| C=C(Cl)CCl | inactive | inactive |
| c1ccc(OCC2CO2)cc1 (stereo not given) | inactive | inactive |
| CCOC(=O)Nc1cccc(OC(=O)Nc2ccccc2)c1 | inactive | inactive |
| Nc1ccc([N+](=O)[O-])cc1[N+](=O)[O-] | inactive | inactive |
| COS(=O)(=O)OC | inactive | inactive |

| SMILES | Potency [1] | Potency [2] |
| --- | --- | --- |
| CCCCCCCCOC(=O)c1ccc(C(=O)OCCCCCCCC)c(C(=O)OCCCCCCCC)c1 | inactive | inactive |
| CC(C)(c1ccccc1)c1ccc(O)c(C(C)(C)c2ccccc2)c1 | 42.9 µM (active) and 54.5 µM (active) | 60.6 µM (active) and 61.1 µM (active) |
| O=C/C(Cl)=C(/Cl)C(=O)O | inactive | inactive |
| CCOP(=S)(OCC)Oc1nc(Cl)c(Cl)cc1Cl | inactive | inactive |
| CC(=O)[O][Sn]([c]1ccccc1)([c]1ccccc1)[c]1ccccc1 | 6.11 µM (active) | 30.6 µM (active) |
| CCOP(=O)(OCC)Oc1nc(Cl)c(Cl)cc1Cl | inactive | inactive |
| CC(C)NCC(O)c1ccc([N+](=O)[O-])cc1 (stereo not given) | inactive | inactive |
| C=CCC1(C(C)CC)C(=O)NC(=O)NC1=O (stereo not given) | inactive | inactive |
| CC[N+](=O)[O-] | inactive | inactive |
| Fc1ccc(C2(Cn3cncn3)OC2c2ccccc2Cl)cc1 (stereo not given) | inactive | inactive |
| Nc1ccc([N+](=O)[O-])cc1N | inactive | inactive |
| C=C(Cl)CSC(=S)N(CC)CC | inactive | inactive |
| Cn1c(N)nc2c3cccnc3ccc21 | inactive | inactive |
| CN(C)CCc1c[nH]c2ccccc12 | inactive | inactive |
| COc1cccc(C(=O)CCN[C@@H](C)[C@H](O)c2ccccc2)c1 | inactive | inactive |
| Nc1ccc(Cc2ccc(N)cc2)cc1 | inactive | inactive |
| Oc1ccc(-c2ccccc2)cc1 | inactive | inactive |
| CC[N+]1(C)CCCC1 | inactive | inactive |
| O=C1CN=C(c2ccccc2)c2cc(Cl)ccc2N1CC1CC1 | inactive | inactive |
| CCOP(=S)(OCC)SCCl | inactive | inactive |
| Cc1ccc(N)c(C)c1 | inactive | inactive |
| OCCOc1ccccc1 | inactive | inactive |

| SMILES | Potency [1] | Potency [2] |
| --- | --- | --- |
| Clc1ccc(CSC(Cn2ccnc2)c2ccc(Cl)cc2Cl)cc1 (stereo not given) | inactive | inactive |
| CC(O)C(=O)[O][Hg][c]1ccccc1 (stereo not given) | 12.2 µM (active) | 12.2 µM (active) |
| C=COC(C)=O | inactive | inactive |
| CN(C)N | inactive | inactive |
| CCC(=O)O[C@@H]1C=C2CCC3C(CCC4(C)C3CC[C@@H]4OC(=O)CC)C2CC1 (stereo not given in full) | inactive | inactive |
| Cc1cc(O)ccc1Cl | inactive | inactive |
| C[N+](C)(C)CC(=O)[O-] | inactive | inactive |
| CC(=O)C(C)(C)C | inactive | inactive |
| CC(O)CN(CC(C)O)CC(C)O (stereo not given) | inactive | inactive |
| CC(C)(C)OO | inactive | inactive |
| COC(=O)COc1ccc(Cl)cc1Cl | inactive | inactive |
| CCCCCCC#N | inactive | inactive |
| Clc1ccc(-c2ccccc2)cc1 | inactive | inactive |
| CC(C)C(=O)OCC(C)(C)C(OC(=O)C(C)C)C(C)C (stereo not given) | inactive | inactive |
| CCCCOC(=O)c1ccccc1C(=O)OCCCC | inactive | inactive |
| CCN(CC)CCN1C(=O)CN=C(c2ccccc2F)c2cc(Cl)ccc21 | inactive | inactive |
| CCCCN(N=O)C(=N)N[N+](=O)[O-] | inactive | inactive |
| ClC(Cl)=C(c1ccc(Cl)cc1)c1ccc(Cl)cc1 | inactive | inactive |
| Nc1cc2c3c(c1)C(c1ccccc1)=N[C@@H](NC(=O)c1cccnc1)C(=O)N3CC2 | inactive | inactive |
| O=C1OC(c2ccc(O)c(S(=O)(=O)O)c2)(c2ccc(O)c(S(=O)(=O)O)c2)c2c(Br)c(Br)c(Br)c(Br)c21 | inactive | inactive |
| N#CN=C1SCCN1Cc1ccc(Cl)nc1 | inactive | inactive |
